Inconclusive results are not listed. Unmarked numbers belong to inactive results. Activity calls are given as the source filed them. Calls come from the whole dose curve; as a rule, active = well fitted inhibition curve with a large enough effect in the repeat runs; inconclusive = weak or mixed curves; inactive = flat fitted curve, though single readings scatter.
Experiment: qHTS assay to identify small molecule HDAC inhibitors (AID 1259364);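 note: wild-type HCT-116 cells with endogenous class I/II HDAC activity; nearly all actives have a fitted effect of over 45% in size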; for activity change, negative = inhibition: top concentration of the series differs between compounds
Conditions: HCT-116 HDAC-Glo I/II luminescence, 2 h; series mostly up to 92.4 µM; activity change, negative = inhibition: at the top concentration
Method in brief: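 Read-out: luminescence of HDAC-Glo I/II reagent, 30 min RT, reflecting class I/II deacetylase activity in whole HCT-116 cells pre-exposed 2 h to DMSO-dissolved compounds.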
% is set by controls: 0 for no effect and ±100 for the full control effect; potency is the fitted concentration of half-maximal effect.

Compound | activity change, negative = inhibition | Potency
CC(C)c1ccccc1 | -0.862% | –
CC(C)CCCCCCc1ccc(OCCOCCO)cc1 | -2.74% | –
Cc1ccsc1C(=CCCN1CCC[C@@H](C(=O)O)C1)c1sccc1C | 6.71% [at 42.5 µM] | –
Cc1ncc(CO)c(CN)c1O | 1.15% [at 42.5 µM] | –
CC(CNC1CCCCC1)OC(=O)c1ccccc1 (stereo not drawn) | 8.79% [at 42.5 µM] | –
COc1ccc(S(=O)(=O)Nc2nnc(CC(C)C)s2)cc1 | 7.09% [at 42.5 µM] | –
Cn1cnc2c(F)c(Nc3ccc(Br)cc3Cl)c(C(=O)NOCCO)cc21 | -0.467% [at 42.5 µM] | –
CO[C@@]1(NC(=O)CSCC#N)C(=O)N2C(C(=O)O)=C(CSc3nnnn3C)CS[C@@H]21 | -2.4% [at 42.5 µM] | –
C[C@@H]1CN(c2c(F)c(F)c3c(=O)c(C(=O)O)cn(C4CC4)c3c2F)C[C@H](C)N1 | -5.53% [at 19 µM] | –
CC(=O)N(CC(O)CN(C(C)=O)c1c(I)c(C(=O)NCC(O)CO)c(I)c(C(=O)NCC(O)CO)c1I)c1c(I)c(C(=O)NCC(O)CO)c(I)c(C(=O)NCC(O)CO)c1I (stereo not drawn) | -0.0855% [at 42.5 µM] | –
CC(C)(C)c1cccc(O)c1 | 0.662% | –
C[C@@H](N)C(=O)O | -0.273% [at 42.5 µM] | –
CCC(=O)O[C@]1(C(=O)SCF)[C@H](C)C[C@H]2[C@@H]3C[C@H](F)C4=CC(=O)C=C[C@]4(C)[C@@]3(F)[C@@H](O)C[C@@]21C | -0.269% [at 42.5 µM] | –
Cc1c(C(=O)NCCO)[n+](=O)c2ccccc2n1[O-] | -1.83% [at 42.5 µM] | –
C=Cc1ccccc1 | -0.354% | –
CCCNC(C)C(=O)Nc1c(C)csc1C(=O)OC (stereo not drawn) | 12.2% [at 42.5 µM] | –
CCN(CC)CCNC(=O)COc1ccc(Cl)cc1 | 1.42% [at 42.5 µM] | –
CC(=O)OC(C)OC(C)=O | 3.42% | –
CN(C)Cc1ccccc1 | 6.86% | –

Compound | activity change, negative = inhibition | Potency
O=c1oc2c(O)c(O)cc3c(=O)oc4c(O)c(O)cc1c4c23 | -0.133% [at 19 µM] | –
Cc1cc(S(=O)(=O)O)c(N)cc1Cl | 4.57% | –
O=c1[nH]c(=O)n([C@H]2C[C@H](O)[C@@H](CO)O2)cc1C(F)(F)F | 4.2% [at 42.5 µM] | –
CC1=C2[C@H](/C=C(\C)C(=O)O)CC[C@@H](C)[C@H]2CC1 | -1.38% | –
Nc1cccc(S(=O)(=O)O)c1 | 3.23% | –
FC(F)(F)C(F)(F)C(F)(F)C(F)(F)C(F)(F)C(F)(F)C(F)(F)C(F)(F)Br | -8.22% [at 42.5 µM] | –
N#CSCC(=O)O | -2.31% [at 42.5 µM] | –
CC(=O)O[C@H]1CC[C@@]2(C)C(=CC[C@@H]3[C@@H]2CC[C@]2(C)C(C(C)=O)=CC[C@@H]32)C1 | 1.07% [at 42.5 µM] | –
CCCC(CCC)(C(=O)OCC)C(=O)OCC | 0.348% [at 42.5 µM] | –
CC(Oc1c(Cl)cccc1Cl)C1=NCCN1 (stereo not drawn) | 0% [at 42.5 µM] | –
CC1=C(CC(=O)O)c2cc(F)ccc2/C1=C\c1ccc(S(C)(=O)=O)cc1 | -1.09% [at 42.5 µM] | –
OCCN(CCO)c1ccccc1 | -6.42% | –
CCN(CC)CC1CCCCN1CC(=O)N1c2ccccc2C(=O)Nc2cccnc21 (stereo not drawn) | 9.44% [at 42.5 µM] | –
COC(C)CCO (stereo not drawn) | 16.6% | –
COC(=O)C(C)O (stereo not drawn) | 1.75% | –
O=Cc1ccc(O)c(O)c1O | -2.5% [at 42.5 µM] | –
CN1CCN(N)CC1 | 3.75% [at 42.5 µM] | –
CN1CCN(C2=Nc3cc(F)ccc3Cc3ccccc32)CC1 | 1.86% [at 42.5 µM] | –
CC1(O)CSC(C)(O)CS1 (stereo not drawn) | – | 21.7 µM (active)

From PubChem BioAssay (Tox21)
